We go through 107 sequences from PubChem BioAssay AID1508600 (Functional Genomics Laboratory (NCATS/FGL), 2020).

The whole screen tested about 53,000 sequences, of which about 3,700 (7%) were called active. Shown is part of a subset that was picked to be rich in actives. A number with no mark means an inactive call.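 Rule for the calls: active = gene knockdowns whose robust z-score for IL-1 alpha signal is at least 2 or at most -2, so actives lie on both sides; inactive = the rest.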

The nature of the assay: Components of the Cytosolic LPS Sensing Pathway: Gene Identification via Genome-wide siRNA Screen.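 Note: robust z of the log signal after scaling to non-targeting control siRNA wells of the plate.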 The note with it: RAW264.7 macrophages, IL-1a HTRF, actives lie on both sides, screened at 100 nM (by protocol), cells primed 5 h with Pam3CSK4 first. Put shortly: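 Mouse macrophage line RAW264.7 is transfected with siRNA (100 nM final), grown 48h, primed with TLR ligand Pam3CSK4 5 h and given intracellular LipidA 24 h. IL-1a in supernatant is read by HTRF and viability by luminescence.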
(In general: In TR-FRET formats the signal depends on donor and acceptor labels being close together.)
Turning to GCUCUAGACAUAUGAGGCUTT against Wee2, the z-score was -0.0864.

Take GGUCUACCUAAAACUGGAGTT against Cbln4: the z-score was 0.337.

On to GCAAAUGCGACUUUACACATT against Top1, for which the z-score was 2.56 (active).

As for GGUUGAGUUUCAGUGCAUCTT against Klhl28, the z-score was -0.632.

In the case of CCCAAGCAACCCUUAUCAATT against Mcee, the z-score was -0.315.

As to GGCUGAACAGGCAUGAUCATT against Rpap1, the z-score is -3 (active).

For the sequence GGUGUUUAAGGAUGAACAATT against L3mbtl3, the z-score is 0.104.

Consider GAAAUGAGUCCUUGAAAAGTT against Olfr127, for which the z-score is -0.0661.

With GGAGAGCUCUAUGGAUCGATT against Fgf16, the z-score is 0.784.

On to GGCUGUGACUCUGGAUUUGTT against Bdh1, for which the z-score was -0.985.

Consider GGACAGCUUGUAAAUUGCCTT against Mup21, for which the z-score is -2.05 (active).

Consider GGAAAUUUUUUCCUUUCCUTT against Olfr211, for which the z-score was -0.638.

With CCACUUGUAGACUUGAUUUTT against Jag1, the z-score was 0.618.

With CGGAAGCCUCCACAAAUAATT against Apba1, the z-score is 0.0959.

For GGCAAGGAGGAUGACAAAATT against Rnf113a2, the z-score is 0.416.

As for GGAUUUUUAGUGUUUGACATT against Rab39, the z-score is -1.52.

On to GCAGAAUUGAGUCACCCAATT against Sp1, for which the z-score is -2.56 (active).

Turning to GUGGAUACGUGGGAAAGUCTT against Nmnat1, the z-score was 0.0316.

Take GGAAGGUCUUCGAGAUUUUTT against Gpr75: the z-score was 4.56 (active).

GGAGGAGAUUGUCCAGAAATT against Ecm1: the z-score is 1.2.

On to GCAGGAGGUUUAUACAGCCTT against Spata5, for which the z-score was -0.969.

Consider CCAGUUAAACACAUUAGCCTT against Mxra8, for which the z-score is -0.373.

As to GGGACUUGAGUAGCUGACUTT against Sgta, the z-score was -1.49.

Take CGCAACAGCUAGGAUUUUUTT against Me1: the z-score is 0.193.

GGUAUGUCUGCAUAAAUGUTT against Cyp2c38: the z-score is 2.74 (active).

For CCAAAUCUGGUGUGAUUCATT against Arhgef4, the z-score was -0.923.

Turning to GCGGCUCAAACUCAUUUUGTT against Gm4841, the z-score was 1.21.

Turning to CGCAUACUGAUGAUAACUATT against Zfp317, the z-score is 2.12 (active).

With GGGAAUGCUUAUGUAGGCATT against Aldh3b1, the z-score was -1.03.

With GGUGUCAGGAUUUUAUAACTT against Etfbkmt, the z-score is -0.182.

On to GGUGUUCUUGAGCUGUGAGTT against Igfbp7, for which the z-score was -2.32 (active).

As to CCAUAUCAGGCAUAGCAGUTT against Nthl1, the z-score was -0.772.

As for GGACAAAGGCUGUAUUUUCTT against Tgm3, the z-score was -1.07.

For GGAAUCUGUCAUGUGAAUATT against Slc1a5, the z-score was -0.0766.

For GGGUGAGAUGAAAUGCAUCTT against Efemp2, the z-score was 0.264.

For GGAAAAGUACACAAAGACCTT against Nkx2-1, the z-score was 2.16 (active).

On to GCCCAGCAUGGAUAGAUUATT against Mis18bp1, for which the z-score was 0.466.

In the case of GCUGAUUGCCUCGGAGAAUTT against Shmt1, the z-score is -0.0766.

Take GGUUGUUUAUACCUGUGAUTT against Cfh: the z-score is -0.292.

Regarding GGUUUCUUUGCCUACCCAGTT against Prrc2b, the z-score was -1.13.

In the case of GGGCAGGGACAUUAGUCAUTT against Zfp106, the z-score was 2.88 (active).

With GCUAUACAAAGGCUACUCUTT against Hectd3, the z-score was 0.379.

Consider CGACAUGUAAAACUAUUGUTT against Cd300e, for which the z-score was 0.864.

On to CGUCAAAGGAGACAGCUUUTT against Rbm15b, for which the z-score was 1.56.

For the sequence GGAUCGAUCUGACAUCAAATT against Epyc, the z-score is -0.31.

Take GGCGAUGAAGAAGUAAUUUTT against Appl2: the z-score was -1.2.

For the sequence CGCCAAACAGGCUAGAUCUTT against Ephb2, the z-score was -0.101.

Turning to GCUUCCUACCAUGAUGGUCTT against Otol1, the z-score was 2.13 (active).

On to GGUACAGUGUCAUCAUGAATT against Olfr460, for which the z-score is -0.456.

For the sequence GAUCAGAUGUUUGGGACUUTT against Olfr512, the z-score was 2.25 (active).

For the sequence GGUCAUUUUGGGAUAUCAGTT against Lman1, the z-score was -1.19.

GCUCAAUUUACAAAAGCCCTT against Pik3c2a: the z-score was -0.961.

For “GGCUAUUUCUUUUUAUGCUTT against Ak4”, the z-score is 0.911.

For the sequence “GGCAUGCCUGUUGCUAUGATT against Cyp3a44”, the z-score is 0.182.

In the case of GCAAAGUACCCACCUUUGUTT against Pitpna, the z-score was 2.06 (active).

As to GCAGAAUAUUAACCAGUGUTT against Ptp4a2, the z-score is 1.15.

GGCCUUUAAUUUCUUACACTT against Akt1s1: the z-score is -0.6.

As for CCGGGAUGGAGAAUAAGCUTT against Fgfbp3, the z-score was -0.264.

As to GGUAGACCAGCUUAAGAAGTT against Gngt1, the z-score is -0.0811.

As for UGGUUGUGAUCAACAGAAUTT against Cyp2d12, the z-score was -0.933.

For the sequence GGCUAUUAGGUUUGAAAUCTT against Grsf1, the z-score was 0.351.

As to AGUCUUCACGUUUCAUUUATT against Olfr1195, the z-score is 0.32.

For the sequence GGAUGAGCAGAUGCUCCAATT against Mtmr7, the z-score was 0.451.

“GGAAGUUAAUGGGUAAAGUTT against Olfr365”: the z-score is -1.67.

Take GGAGAAAUUCGACUGAAAATT against Pcdhb13: the z-score was 3.47 (active).

Regarding GGAGAAAAACAUCAUUGAATT against Reck, the z-score was -0.102.

For GGGUAGAAAAGUGCAAUUUTT against Has2, the z-score was 0.0317.

GCAAGAUCCCGACACAUACTT against Tead4: the z-score is -2.22 (active).

Consider GUCAGAACCAUAGCCAUGATT against Vmn1r202, for which the z-score is -0.623.

On to GGAAGGAUCUAAUCUUUUUTT against Vamp2, for which the z-score is 1.56.

In the case of GCAAAGGAUCCAAUUUUAGTT against Rnf227, the z-score was 1.28.

On to GGAAACGAAGAGGAAGAAUTT against Ddit3, for which the z-score was -0.571.

CCACUUUCUAGAAAUCCUATT against Tmem41a: the z-score is -2.14 (active).

Turning to GGAUCUGUUACUCUGAUACTT against Pias4, the z-score is 0.847.

For GGAGGCAGCUCCUAUGAUGTT against Rbm28, the z-score was 0.378.

Turning to GGCCAGUGGAGGAAUAUGATT against 1300017J02Rik, the z-score is -0.383.

GGAACCAGUUUAAAUGAUUTT against Marchf7: the z-score is 0.04.

On to GGAAUUCCCAAGAGAAGGATT against Gk, for which the z-score is -5.27 (active).

As to GGUAUAAGGUCAUAGAAUUTT against E230016K23Rik, the z-score was 0.429.

Take GGAAGAUCUCUUGUCUGCUTT against Mtcp1: the z-score was -0.269.

Take GGCCCAACGACAUUUAUGUTT against Pop7: the z-score is -1.38.

As for CCACUUCAGUAUUUGGCUUTT against Tas2r137, the z-score was -0.404.

Consider GCGAGAGUCACAAAGUGCATT against Rcc1l, for which the z-score is 1.35.

“GGAAGUUCCGUCGAUUUGATT against Cyp8b1”: the z-score is -0.604.

As to GGGAAAAAGGAGAACUUCUTT against Cfap161, the z-score is -1.12.

Take GGGUUUGUGGGAUACAAUCTT against Smarce1: the z-score was 2.97 (active).

As for GACCACCAGAAAGUUUCACTT against Lfng, the z-score was 0.339.

Take GGCACAAAAGAAGAAGAUGTT against Retsat: the z-score was -1.7.

As for GGCCUAGCAAUUCUUGAGCTT against Gm5087, the z-score is -0.18.

With GCAUCCUUUGUCGAAGUGGTT against Clec18a, the z-score is -0.495.

Take GGAAAUUUCAGAGCUCAAGTT against Trpc2: the z-score is -2.81 (active).

As to GCCUCUGGCAGAGAAAAGATT against 4930579K19Rik, the z-score was -1.78.

For GGAUUCUGAGAAAUCAAGATT against Serpinb12, the z-score was -0.376.

In the case of GGUUAUAUGCAGAGGAACUTT against Arid1a, the z-score is -0.436.

With GGGAAACUUCUUCAUGGGUTT against Dazap2, the z-score was 0.0384.

For GGAAAUUGUCUUUGGCUUUTT against Otop1, the z-score is -0.0923.

Take GGAGUACAUGACCACAGAUTT against Lncpint: the z-score was -2.06 (active).

Take GGAAGACAAGGUUUUAGCUTT against Ulbp1: the z-score is 1.92.

With GGAAGUGGCCUUAAAGUAUTT against Arhgef37, the z-score is -1.67.

Turning to GGAGGAUGACAAAAUCUAUTT against Rnf113a2, the z-score is 1.25.

In the case of GGCAAUGGAAGUUGGAACATT against Ptch1, the z-score was -2.15 (active).

Take GGAAAUCAUCUUUUCAGAUTT against Slc7a12: the z-score is -0.443.

Regarding GCGAAUGUGUGUAUUCUGGTT against BC055324, the z-score was -0.791.

Turning to GGAAGGCAUUGAAGCUGAATT against Armt1, the z-score is 0.447.

For CCACGUAGGUAAGUGUAGGTT against Oard1, the z-score was 0.81.

In the case of GGAGCGUAGAUAACUUAUCTT against Itprid2, the z-score was -0.0474.

For the sequence CGAUUUUCACCAAUUGUGGTT against Diaph2, the z-score is -2.03 (active).
